The target in test [1] is T1, Aurora kinase A (Homo sapiens) (UniProt O14965).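 Note: values are mean percent inhibition.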
T1 sequence (whole entry): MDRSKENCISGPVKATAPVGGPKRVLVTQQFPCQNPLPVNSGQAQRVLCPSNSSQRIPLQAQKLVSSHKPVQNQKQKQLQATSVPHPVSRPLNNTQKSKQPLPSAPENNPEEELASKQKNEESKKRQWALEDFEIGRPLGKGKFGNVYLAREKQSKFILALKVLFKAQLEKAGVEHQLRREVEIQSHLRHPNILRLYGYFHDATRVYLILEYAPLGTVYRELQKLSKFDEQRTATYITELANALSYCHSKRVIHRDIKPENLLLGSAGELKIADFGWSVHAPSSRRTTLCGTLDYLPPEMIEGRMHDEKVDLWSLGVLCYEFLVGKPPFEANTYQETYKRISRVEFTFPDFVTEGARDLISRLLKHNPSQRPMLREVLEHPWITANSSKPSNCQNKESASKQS
Conditions: at 1 µM.

The target of test [2] is Aurora kinase B (Homo sapiens) (UniProt Q96GD4). To be noted: at 0.1 µM.
Aurora kinase B (Homo sapiens), sequence (Q96GD4 whole entry): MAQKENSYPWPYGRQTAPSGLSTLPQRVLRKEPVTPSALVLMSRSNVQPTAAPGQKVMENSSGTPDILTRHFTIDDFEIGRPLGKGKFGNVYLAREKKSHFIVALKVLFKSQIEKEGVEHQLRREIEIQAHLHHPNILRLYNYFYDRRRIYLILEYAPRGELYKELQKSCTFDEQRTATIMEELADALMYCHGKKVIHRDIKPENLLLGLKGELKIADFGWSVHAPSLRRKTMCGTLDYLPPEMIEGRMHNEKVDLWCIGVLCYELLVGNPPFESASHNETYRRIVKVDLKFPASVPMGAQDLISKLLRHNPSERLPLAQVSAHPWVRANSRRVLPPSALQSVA
Test [3] has the same target. To be noted: at 1 µM.
Test [4] has as its target T2, Aurora kinase C (Homo sapiens) (UniProt Q9UQB9).
T2 sequence (whole entry): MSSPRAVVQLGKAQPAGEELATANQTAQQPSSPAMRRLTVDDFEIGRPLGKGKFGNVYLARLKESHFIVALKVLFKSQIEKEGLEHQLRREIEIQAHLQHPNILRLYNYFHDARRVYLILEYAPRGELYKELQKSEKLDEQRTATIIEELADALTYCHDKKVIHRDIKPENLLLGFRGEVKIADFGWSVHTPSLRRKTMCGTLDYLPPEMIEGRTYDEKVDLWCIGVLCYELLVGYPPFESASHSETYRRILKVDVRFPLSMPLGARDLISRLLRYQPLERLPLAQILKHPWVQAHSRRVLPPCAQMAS
To be noted: at 0.1 µM.

Test [5] deals with T2, Aurora kinase C (Homo sapiens). To be noted: at 1 µM.
The target of test [6] is Serine/threonine-protein kinase 10 (Homo sapiens) (UniProt O94804). To be noted: at 0.1 µM.
Serine/threonine-protein kinase 10 (Homo sapiens), sequence (O94804 whole entry, looked up): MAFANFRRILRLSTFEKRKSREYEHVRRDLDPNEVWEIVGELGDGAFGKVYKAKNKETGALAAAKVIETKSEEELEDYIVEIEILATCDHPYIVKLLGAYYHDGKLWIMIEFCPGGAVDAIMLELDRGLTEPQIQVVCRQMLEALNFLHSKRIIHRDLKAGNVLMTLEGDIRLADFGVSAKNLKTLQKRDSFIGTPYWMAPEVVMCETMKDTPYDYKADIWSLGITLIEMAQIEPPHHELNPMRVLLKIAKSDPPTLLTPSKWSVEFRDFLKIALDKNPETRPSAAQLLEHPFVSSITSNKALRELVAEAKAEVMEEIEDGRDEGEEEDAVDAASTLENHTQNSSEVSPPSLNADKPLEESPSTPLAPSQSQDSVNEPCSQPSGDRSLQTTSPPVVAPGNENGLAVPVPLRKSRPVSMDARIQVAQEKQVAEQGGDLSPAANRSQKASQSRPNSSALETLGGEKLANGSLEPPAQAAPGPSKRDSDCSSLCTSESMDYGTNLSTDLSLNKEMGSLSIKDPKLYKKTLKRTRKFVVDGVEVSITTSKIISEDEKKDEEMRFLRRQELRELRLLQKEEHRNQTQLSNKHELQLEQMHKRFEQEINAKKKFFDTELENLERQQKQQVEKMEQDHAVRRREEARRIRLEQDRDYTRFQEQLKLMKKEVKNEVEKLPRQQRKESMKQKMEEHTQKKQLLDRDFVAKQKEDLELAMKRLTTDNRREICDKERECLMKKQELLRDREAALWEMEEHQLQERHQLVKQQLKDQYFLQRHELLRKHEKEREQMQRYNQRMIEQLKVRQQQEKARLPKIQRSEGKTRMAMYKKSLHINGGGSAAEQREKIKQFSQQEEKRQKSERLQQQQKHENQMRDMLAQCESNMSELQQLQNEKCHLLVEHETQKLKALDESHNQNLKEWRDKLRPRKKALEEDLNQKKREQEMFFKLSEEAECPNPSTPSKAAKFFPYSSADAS
The target is the same in test [7]. Conditions: at 1 µM.
The target in test [8] is T3, Mitogen-activated protein kinase kinase kinase kinase 2 (Homo sapiens) (UniProt Q12851).
T3 sequence (whole entry): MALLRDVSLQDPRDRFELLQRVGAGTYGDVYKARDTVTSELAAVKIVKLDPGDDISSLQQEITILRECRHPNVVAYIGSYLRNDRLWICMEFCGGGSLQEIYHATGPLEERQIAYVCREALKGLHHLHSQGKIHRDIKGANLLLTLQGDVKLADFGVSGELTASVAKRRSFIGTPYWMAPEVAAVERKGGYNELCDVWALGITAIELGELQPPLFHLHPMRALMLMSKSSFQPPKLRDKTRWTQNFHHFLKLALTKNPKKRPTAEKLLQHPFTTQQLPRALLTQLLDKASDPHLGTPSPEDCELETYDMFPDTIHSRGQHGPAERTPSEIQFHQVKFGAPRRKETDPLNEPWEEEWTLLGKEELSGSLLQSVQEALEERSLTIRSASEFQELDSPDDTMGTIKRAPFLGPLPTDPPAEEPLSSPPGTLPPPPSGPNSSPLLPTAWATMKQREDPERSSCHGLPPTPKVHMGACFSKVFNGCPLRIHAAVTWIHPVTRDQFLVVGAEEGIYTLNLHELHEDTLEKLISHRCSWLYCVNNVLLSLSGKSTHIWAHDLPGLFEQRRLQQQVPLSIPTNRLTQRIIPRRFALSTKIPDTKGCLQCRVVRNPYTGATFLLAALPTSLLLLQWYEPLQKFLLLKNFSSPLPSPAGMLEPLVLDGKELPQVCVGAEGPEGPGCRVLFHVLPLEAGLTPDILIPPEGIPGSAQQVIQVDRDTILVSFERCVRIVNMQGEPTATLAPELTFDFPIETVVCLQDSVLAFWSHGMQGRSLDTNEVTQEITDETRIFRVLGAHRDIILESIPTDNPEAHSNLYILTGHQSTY
Conditions: at 0.1 µM.

For test [9], the target named is T3, Mitogen-activated protein kinase kinase kinase kinase 2 (Homo sapiens). Conditions: at 1 µM.
For test [10], the target named is Mitogen-activated protein kinase kinase kinase kinase 4 (Homo sapiens) (UniProt O95819). To be noted: at 0.1 µM.
Mitogen-activated protein kinase kinase kinase kinase 4 (Homo sapiens), sequence (O95819 2-1239 limits assumed): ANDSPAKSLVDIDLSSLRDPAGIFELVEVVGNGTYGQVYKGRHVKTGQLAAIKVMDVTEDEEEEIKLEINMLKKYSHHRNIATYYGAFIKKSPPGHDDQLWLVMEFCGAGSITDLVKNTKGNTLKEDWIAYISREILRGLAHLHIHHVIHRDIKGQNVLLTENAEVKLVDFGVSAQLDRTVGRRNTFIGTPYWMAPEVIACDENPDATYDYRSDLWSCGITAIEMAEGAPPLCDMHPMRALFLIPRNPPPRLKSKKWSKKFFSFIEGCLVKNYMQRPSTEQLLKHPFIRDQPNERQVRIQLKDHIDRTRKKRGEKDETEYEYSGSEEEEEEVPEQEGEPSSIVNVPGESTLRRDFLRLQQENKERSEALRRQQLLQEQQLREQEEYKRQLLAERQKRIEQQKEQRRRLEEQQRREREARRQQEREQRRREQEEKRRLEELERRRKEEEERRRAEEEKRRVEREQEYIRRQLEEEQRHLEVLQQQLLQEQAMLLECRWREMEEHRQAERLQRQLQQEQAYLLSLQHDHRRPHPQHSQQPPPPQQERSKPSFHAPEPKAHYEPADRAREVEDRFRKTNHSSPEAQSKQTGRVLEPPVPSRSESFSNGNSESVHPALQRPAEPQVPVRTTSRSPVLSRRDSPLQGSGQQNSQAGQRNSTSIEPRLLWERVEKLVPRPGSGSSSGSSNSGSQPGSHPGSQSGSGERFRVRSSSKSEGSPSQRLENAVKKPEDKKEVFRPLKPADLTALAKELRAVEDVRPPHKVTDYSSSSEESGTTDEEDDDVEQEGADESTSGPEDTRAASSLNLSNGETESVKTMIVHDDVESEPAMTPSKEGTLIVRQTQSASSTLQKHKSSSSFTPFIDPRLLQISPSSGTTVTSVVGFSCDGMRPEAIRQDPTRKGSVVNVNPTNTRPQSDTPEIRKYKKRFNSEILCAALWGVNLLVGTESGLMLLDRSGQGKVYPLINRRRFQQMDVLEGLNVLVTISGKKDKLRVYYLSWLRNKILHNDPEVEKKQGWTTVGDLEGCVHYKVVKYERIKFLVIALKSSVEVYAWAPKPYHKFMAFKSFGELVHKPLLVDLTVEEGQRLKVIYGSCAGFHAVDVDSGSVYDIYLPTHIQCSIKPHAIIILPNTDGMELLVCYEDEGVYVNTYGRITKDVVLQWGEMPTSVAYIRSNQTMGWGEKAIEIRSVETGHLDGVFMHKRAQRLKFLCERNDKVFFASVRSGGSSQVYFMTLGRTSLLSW
For test [11] the target is unchanged. Conditions: at 1 µM.
Test [12] has as its target Dual specificity mitogen-activated protein kinase kinase 1 (Homo sapiens) (UniProt Q02750). Conditions: at 0.1 µM.
For test [13] the target is unchanged. To be noted: at 1 µM.
Test [14] has as its target Misshapen-like kinase 1 (Homo sapiens) (UniProt Q8N4C8). Conditions: at 0.1 µM.
Test [15] shares this target. Conditions: at 1 µM.
Test [16] deals with T4, Serine/threonine-protein kinase 4 (Homo sapiens) (UniProt Q13043).
T4 sequence (whole entry): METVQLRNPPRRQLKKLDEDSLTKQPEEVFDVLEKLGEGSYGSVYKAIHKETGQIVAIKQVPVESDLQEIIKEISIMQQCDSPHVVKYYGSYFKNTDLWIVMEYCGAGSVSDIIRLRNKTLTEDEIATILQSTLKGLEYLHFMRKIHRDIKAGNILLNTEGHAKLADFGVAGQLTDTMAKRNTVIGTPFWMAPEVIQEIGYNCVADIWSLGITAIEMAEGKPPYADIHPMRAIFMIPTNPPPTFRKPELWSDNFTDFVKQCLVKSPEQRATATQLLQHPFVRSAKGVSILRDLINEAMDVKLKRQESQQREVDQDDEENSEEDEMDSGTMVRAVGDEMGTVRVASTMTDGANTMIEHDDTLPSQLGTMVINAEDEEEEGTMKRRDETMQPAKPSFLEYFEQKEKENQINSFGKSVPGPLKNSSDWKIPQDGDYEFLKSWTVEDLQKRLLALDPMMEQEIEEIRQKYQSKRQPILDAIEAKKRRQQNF
To be noted: at 0.1 µM.

The target in test [17] is T4, Serine/threonine-protein kinase 4 (Homo sapiens). Conditions: at 1 µM.
Test [18] addresses T5, Serine/threonine-protein kinase 3 (Homo sapiens) (UniProt Q13188).
T5 sequence (whole entry): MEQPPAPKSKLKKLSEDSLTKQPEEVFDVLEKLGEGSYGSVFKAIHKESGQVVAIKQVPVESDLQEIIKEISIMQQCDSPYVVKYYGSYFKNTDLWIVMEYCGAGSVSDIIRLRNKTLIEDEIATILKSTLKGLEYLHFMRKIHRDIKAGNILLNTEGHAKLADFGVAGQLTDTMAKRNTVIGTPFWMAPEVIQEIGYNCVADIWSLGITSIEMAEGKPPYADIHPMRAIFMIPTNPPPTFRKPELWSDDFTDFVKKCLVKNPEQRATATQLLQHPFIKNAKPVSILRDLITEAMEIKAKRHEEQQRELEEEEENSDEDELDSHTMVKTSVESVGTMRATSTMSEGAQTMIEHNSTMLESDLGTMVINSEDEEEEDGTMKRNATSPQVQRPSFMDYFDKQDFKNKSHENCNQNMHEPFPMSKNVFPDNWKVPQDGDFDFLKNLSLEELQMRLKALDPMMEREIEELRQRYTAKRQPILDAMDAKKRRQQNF
Conditions: at 0.1 µM.

Test [19] concerns the target T5, Serine/threonine-protein kinase 3 (Homo sapiens). Conditions: at 1 µM.
Test [20] deals with Serine/threonine-protein kinase 26 (Homo sapiens) (UniProt Q9P289). To be noted: at 0.1 µM.
Serine/threonine-protein kinase 26 (Homo sapiens), sequence (Q9P289 2-416 limits assumed): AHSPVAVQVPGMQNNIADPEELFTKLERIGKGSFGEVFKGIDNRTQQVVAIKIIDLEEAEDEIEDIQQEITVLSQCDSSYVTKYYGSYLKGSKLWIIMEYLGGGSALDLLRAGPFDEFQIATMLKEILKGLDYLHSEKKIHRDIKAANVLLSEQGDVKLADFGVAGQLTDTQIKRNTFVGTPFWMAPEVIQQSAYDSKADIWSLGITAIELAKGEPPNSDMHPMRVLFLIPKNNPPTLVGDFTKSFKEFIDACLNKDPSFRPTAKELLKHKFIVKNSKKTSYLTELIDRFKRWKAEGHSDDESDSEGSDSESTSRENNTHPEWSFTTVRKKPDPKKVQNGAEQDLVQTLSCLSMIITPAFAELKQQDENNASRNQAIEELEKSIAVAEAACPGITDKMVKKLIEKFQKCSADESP

The values that follow come from ChEMBL document CHEMBL1961873, “Compounds: GSK PKIS; Assays: Nanosyn kinase panel” (2012).

Misshapen-like kinase 1 (Homo sapiens), sequence (Q8N4C8 whole entry, looked up): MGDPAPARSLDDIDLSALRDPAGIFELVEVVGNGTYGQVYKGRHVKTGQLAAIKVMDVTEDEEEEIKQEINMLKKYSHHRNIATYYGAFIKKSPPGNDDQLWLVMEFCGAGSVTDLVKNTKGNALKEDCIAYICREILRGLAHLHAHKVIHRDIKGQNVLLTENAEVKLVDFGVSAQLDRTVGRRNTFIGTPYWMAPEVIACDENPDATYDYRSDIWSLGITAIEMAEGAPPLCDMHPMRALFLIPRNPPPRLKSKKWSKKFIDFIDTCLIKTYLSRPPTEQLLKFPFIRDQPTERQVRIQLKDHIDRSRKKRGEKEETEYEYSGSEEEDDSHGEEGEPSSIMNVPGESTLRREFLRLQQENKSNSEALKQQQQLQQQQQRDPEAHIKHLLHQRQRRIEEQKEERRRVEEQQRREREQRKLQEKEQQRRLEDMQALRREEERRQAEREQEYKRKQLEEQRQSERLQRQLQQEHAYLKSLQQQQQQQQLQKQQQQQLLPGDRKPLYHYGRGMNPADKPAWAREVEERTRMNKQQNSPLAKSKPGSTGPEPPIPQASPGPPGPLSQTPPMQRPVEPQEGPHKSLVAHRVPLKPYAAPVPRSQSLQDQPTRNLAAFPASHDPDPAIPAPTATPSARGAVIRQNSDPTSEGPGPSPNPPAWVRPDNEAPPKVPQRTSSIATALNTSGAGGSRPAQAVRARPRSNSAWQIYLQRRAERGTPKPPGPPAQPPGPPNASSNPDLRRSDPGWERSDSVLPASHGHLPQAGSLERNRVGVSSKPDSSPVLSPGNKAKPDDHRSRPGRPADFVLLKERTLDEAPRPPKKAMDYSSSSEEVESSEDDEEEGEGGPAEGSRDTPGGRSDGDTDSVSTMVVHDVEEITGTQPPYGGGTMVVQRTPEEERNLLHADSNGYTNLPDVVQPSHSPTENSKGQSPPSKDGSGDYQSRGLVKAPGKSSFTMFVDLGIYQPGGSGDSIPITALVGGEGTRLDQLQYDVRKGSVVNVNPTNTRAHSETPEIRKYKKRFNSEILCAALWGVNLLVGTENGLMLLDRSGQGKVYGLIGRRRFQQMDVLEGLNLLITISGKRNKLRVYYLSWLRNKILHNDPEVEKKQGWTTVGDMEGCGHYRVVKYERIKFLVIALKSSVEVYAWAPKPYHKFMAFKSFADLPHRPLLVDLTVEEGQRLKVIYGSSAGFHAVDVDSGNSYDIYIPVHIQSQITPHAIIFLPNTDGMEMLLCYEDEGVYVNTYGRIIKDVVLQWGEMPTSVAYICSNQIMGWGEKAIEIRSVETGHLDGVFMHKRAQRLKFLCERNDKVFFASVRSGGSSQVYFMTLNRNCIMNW
Dual specificity mitogen-activated protein kinase kinase 1 (Homo sapiens), sequence (Q02750 whole entry): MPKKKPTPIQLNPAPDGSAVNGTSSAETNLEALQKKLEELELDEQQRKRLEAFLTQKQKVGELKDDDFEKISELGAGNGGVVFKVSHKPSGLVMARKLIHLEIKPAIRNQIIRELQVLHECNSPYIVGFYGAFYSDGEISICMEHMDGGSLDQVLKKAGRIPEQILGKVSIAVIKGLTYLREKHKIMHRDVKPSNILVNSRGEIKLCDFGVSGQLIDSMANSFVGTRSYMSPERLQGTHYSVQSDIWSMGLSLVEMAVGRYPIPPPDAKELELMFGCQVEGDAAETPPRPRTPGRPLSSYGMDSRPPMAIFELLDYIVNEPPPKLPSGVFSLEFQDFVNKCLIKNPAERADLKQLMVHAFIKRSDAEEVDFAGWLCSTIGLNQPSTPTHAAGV

`CCn1c(-c2nonc2N)nc2ccncc21`: the inhibition (commonly the drop in the measured response relative to a control, in per cent) in test [1] worked out at 6.98%; in [2], 0.79%; in test [3], 3.04%; in test [4] it was 0.9%; in test [5], 6.04%; in [6] it was 2.02%. The inhibition worked out at 4.14% in test [7]; 1.41% in [8]; 3.01% in test [9]; 2.18% in [10]; 3.87% in test [11]; 2.48% in [12]. Moreover, the inhibition in test [13] was 1.41%; in test [14] it was 3.12%; in test [15], 3.29%; in test [16] it was 2.91%; in test [17], 1.83%; in test [18] it was 3.05%. In addition, the inhibition was found to be 1.74% in test [19] and 1.67% in [20].

With `CCn1c(-c2nonc2N)nc2c(C#CC(C)(C)O)nc(CN3CCCC3)cc21`, the inhibition was 3.35% in [1]; 0.07% in test [2]; 4.15% in test [3]; 0.15% in test [4]; 23.3% in test [5]; -1.82% in test [6]. For the same compound, the inhibition in test [7] is 1.24%; in [8], 1.94%; in test [9], 1.87%; in test [10] it was 1.68%; in test [11], 1.37%; in test [12] it was 0.73%. The inhibition was -0.46% in [13]; 2.4% in [14]; 0.35% in test [15]; -1.15% in test [16]; 0.25% in test [17]; -2.44% in test [18]. Further, the inhibition in test [19] was -2.27%; in test [20], -0.36%.

As to `COC(=O)Nc1nc2cc(Oc3ccc(NC(=O)Nc4cccc(C(=O)O)c4)cc3)ccc2[nH]1`, the inhibition in test [1] is 12.8%; in test [2], -1.26%; in test [3], 9.37%; in test [4], 0.03%; in [5] it was 37.7%; in [6], 0.65%. Also, the inhibition is 7.1% in [7]; 0.68% in test [8]; 1.11% in test [9]; 0.99% in test [10]; 5.9% in test [11]; 0.36% in [12]. Besides, the inhibition in test [13] worked out at 0.97%; in test [14], 1.59%; in test [15] it was 4.38%; in test [16], 7.79%; in test [17] it was 11.2%; in [18], 7.55%. The inhibition is 10.9% in [19] and 1.75% in test [20].

For `COc1ccccc1Nc1ncc(-c2ccccc2)o1`, the inhibition in test [1] was 8.83%; in test [2], 4.39%; in test [3] it was 11.1%; in test [4], 3.63%; in test [5], 12.5%; in test [6], 8.13%. For the same compound, the inhibition was 8.47% in test [7]; -0.05% in test [8]; 4.63% in test [9]; 6.79% in test [10]; 26.2% in [11]; 4.67% in test [12]. Also, the inhibition in [13] came out at 3.89%; in test [14] it was 6.62%; in test [15] it was 17.3%; in test [16] it was 3.93%; in [17] it was 5.16%; in [18], 6.13%. Moreover, the inhibition in test [19] is 7.36%; in test [20], -1.34%.

Take `CS(=O)(=O)CCNCc1ccc(-c2ccc3ncnc(Nc4ccc(OCc5ccccc5)c(Cl)c4)c3c2)o1`: the inhibition stood at 1.2% in test [1]; 2.22% in test [2]; 10.4% in [3]; 1.18% in [4]; 7.9% in test [5]; 1.97% in test [6]. In addition, the inhibition in test [7] came to 8.82%; in test [8], 3.3%; in test [9], 7.74%; in test [10] it was 2.21%; in [11], 3.37%; in test [12] it was 1.17%. Also, the inhibition in test [13] is 1.86%; in [14], 1.93%; in test [15] it was 1.65%; in test [16], 0.89%; in test [17], 2.54%; in test [18], -1.21%. Further, the inhibition stood at 0.47% in test [19] and 0.75% in [20].

On to `CCCN1CCC(Oc2cc(Nc3nc(Nc4cccc(F)c4C(N)=O)c4cc[nH]c4n3)c(OC)cc2Cl)CC1`, for which the inhibition in test [1] was 5.9%; in [2], 3.16%; in [3], 6.47%; in [4], 2.93%; in [5], -1.8%; in test [6], -0.06%. Besides, the inhibition was 7.28% in test [7]; 1.26% in [8]; 9.17% in test [9]; -0.01% in [10]; 3.64% in test [11]; 0.84% in [12]. The inhibition in test [13] is 20.6%; in [14], 1%; in [15], 1.71%; in test [16], -0.56%; in [17], 1.54%; in test [18] it was -0.96%. For the same compound, the inhibition in test [19] is 0.14%; in [20], 1.68%.
